# Counter-ions that a name gives are not always drawn. ± gives the standard deviation.
# What was measured:
# Jurkat [1] = test: mean cell size (FSC-A) relative to DMSO control (fraction of control); higher = larger cells; conditions: 48 h
# Summary of the method: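 Jurkat cells seeded at 600 cells/µl were incubated 1 h, then exposed for 48h to the Enzo Screen-Well FDA Approved Drug Library v2.0 at 25µM in 0.9% (v/v) final DMSO. Drugs that cut counts below 20% of controls were diluted 10-fold and retested, down to 25nM. Cell count and mean cell size (forward scatter area) were read on an Accuri C6 flow cytometer, relative to solvent-only controls. Plates held 6-12 controls; values are means of 3 biological replicates.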
# Jurkat [2] = test: cell count relative to DMSO control (fraction of control); higher = more cells (less growth inhibition); conditions: 48 h
SMILES,mean cell size (Jurkat [1]),cell count (Jurkat [2])
CCN(CC)CCOC(=O)C1(C2CCCCC2)CCCCC1 [Dicyclomine·HCl] (concentration: 25 µM),0.9222 ± 0.0091,0.922 ± 0.054
OC(CNCC(O)C1CCc2cc(F)ccc2O1)C1CCc2cc(F)ccc2O1 (stereo not drawn) [Nebivolol·HCl] (concentration: 25 µM),1.15 ± 0.094,0.483 ± 0.11
CN1[C@@H]2CC[C@H]1C[C@@H](OC(c1ccccc1)c1ccccc1)C2 [Benztropine Mesylate] (concentration: 25 µM),0.976 ± 0.054,0.666 ± 0.17
O=C(O)CCCCCCCC(=O)O [Azelaic Acid] (concentration: 25 µM),0.921 ± 0.062,0.477 ± 0.081
CC1(C)O[C@@H]2C[C@H]3[C@@H]4C[C@H](F)C5=CC(=O)CC[C@]5(C)[C@H]4[C@@H](O)C[C@]3(C)[C@]2(C(=O)CO)O1 [Flurandrenolide] (concentration: 25 µM),0.916 ± 0.035,0.638 ± 0.12
CC(=O)[C@H]1CC[C@H]2[C@@H]3CCC4=CC(=O)CC[C@]4(C)[C@H]3CC[C@]12C [Progesterone] (concentration: 25 µM),1 ± 0.045,0.755 ± 0.052
Cn1c(=O)c2c(ncn2CC(O)CO)n(C)c1=O (stereo not drawn) [Dyphylline] (concentration: 25 µM),0.966 ± 0.022,0.81 ± 0.037
C#C[C@]1(O)CC[C@H]2[C@@H]3CCC4=CC(=O)CC[C@@H]4[C@H]3CC[C@@]21C [Norethindrone] (concentration: 25 µM),0.948 ± 0.024,0.901 ± 0.084
C[C@@H](O)[C@H]1C(=O)N2C(C(=O)O)=C(SCCNC=N)C[C@H]12 [Imipenem] (concentration: 25 µM),0.883 ± 0.063,0.344 ± 0.13
O=C(O)[C@H]1/C(=C/CO)O[C@@H]2CC(=O)N21 [Clavulanate Potassium] (concentration: 25 µM),0.994 ± 0.011,0.787 ± 0.095
NCCc1ccc(O)c(O)c1 [Dopamine·HCl] (concentration: 25 µM),0.951 ± 0.029,0.909 ± 0.097
COc1ccc(CC2c3cc(OC)c(OC)cc3CC[N+]2(C)CCC(=O)OCCCCCOC(=O)CC[N+]2(C)CCc3cc(OC)c(OC)cc3C2Cc2ccc(OC)c(OC)c2)cc1OC (stereo not drawn) [Atracurium Besylate] (concentration: 25 µM),1.04 ± 0.008,0.264 ± 0.023
Cc1ccc(Cl)c(Nc2ccccc2C(=O)O)c1Cl [Meclofenamate·Na] (concentration: 25 µM),0.903 ± 0.031,0.293 ± 0.032
CC(=O)NO [Acetohydroxamic Acid] (concentration: 25 µM),1.02 ± 0.059,0.755 ± 0.016
CCC(=O)NCC[C@@H]1CCc2ccc3c(c21)CCO3 [Ramelteon] (concentration: 25 µM),1.04 ± 0.066,0.926 ± 0.11
Cc1c(O)cccc1C(=O)N[C@@H](CSc1ccccc1)[C@H](O)CN1C[C@H]2CCCC[C@H]2C[C@H]1C(=O)NC(C)(C)C [Nelfinavir Mesylate] (concentration: 2.5 µM),1.03 ± 0.015,0.779 ± 0.084
NCc1ccc(S(N)(=O)=O)cc1 [Mafenide·HCl] (concentration: 25 µM),0.92 ± 0.056,1.17 ± 0.04
CNC(=C[N+](=O)[O-])NCCSCc1ccc(CN(C)C)o1 [Ranitidine·HCl] (concentration: 25 µM),1 ± 0.049,0.895 ± 0.11
C[N+]1(C)[C@@H]2C[C@@H](OC(=O)C(O)(c3cccs3)c3cccs3)C[C@H]1[C@@H]1O[C@@H]12 [Tiotropium Bromide Monohydrate] (concentration: 25 µM),0.988 ± 0.036,0.68 ± 0.051
C/C(=C\C(=O)OCCCCCCCCC(=O)O)C[C@@H]1OC[C@H](C[C@@H]2O[C@H]2[C@@H](C)[C@H](C)O)[C@@H](O)[C@H]1O [Mupirocin] (concentration: 25 µM),0.928 ± 0.065,0.525 ± 0.18
CCN(CC)CCCC(C)Nc1ccnc2cc(Cl)ccc12 (stereo not drawn) [Chloroquine Diphosphate] (concentration: 25 µM),0.947 ± 0.025,1.03 ± 0.099
CC(=O)Nc1nnc(S(N)(=O)=O)s1 [Acetazolamide] (concentration: 25 µM),1.04 ± 0.061,0.755 ± 0.054
CCN1CCN(C(=O)N[C@@H](C(=O)N[C@@H]2C(=O)N3[C@@H]2SC(C)(C)[C@@H]3C(=O)O)c2ccccc2)C(=O)C1=O [Piperacillin] (concentration: 25 µM),1 ± 0.015,0.91 ± 0.068
CN/C(=N\CCSCc1nc[nH]c1C)NC#N [Cimetidine] (concentration: 25 µM),1.02 ± 0.072,0.733 ± 0.17
